Reference: PubChem BioAssay (EPA / NIEHS)
Several values for one entry are separate records, joined by “and”; a condition that tells them apart may be missing. Equal entries are not always repeated. More than one record can exist for a structure, and the calls need not agree. Activity calls are given as the source filed them. How the source made its calls: active means hit-call score of the fitted dose curve at least 0.9, where 1 is the maximum; inactive means score below 0.9.

Test: ATG_TCF_b_cat_CIS: Attagene CIS-FACTORIAL HepG2 Assay for human T-Cell-Factor with beta-catenin (TCF/b-cat) (AID 2282965)
Details: HepG2 TCF/beta-catenin cis-reporter transcription, actives raise or lower the signal
Description: ATG_CIS is a cell-based, multiplexed-readout assay that uses HepG2, a human liver cell line, with measurements taken at 24 hours after chemical dosing in a 24-well plate.ATG_TCF_b_cat_CIS is one of 52 assay component(s) measured or calculated from the ATG_CIS assay. It is designed to make measurements of mRNA induction, a form of inducible reporter, as detected with fluorescence intensity signals by Reverse transcription polymerase chain reaction (RT-PCR) and Capillary electrophoresis technology.Data from the assay component ATG_TCF_b_cat_CIS was analyzed into 1 assay endpoint. This assay endpoint, ATG_TCF_b_cat_CIS, was analyzed with bidirectional fitting relative to DMSO as the negative control and baseline of activity. Using a type of inducible reporter, measures of mRNA for gain or loss-of-signal activity can be used to understand the reporter gene at the transcription factor-level as they relate to the gene TCF7 and TCF7L2 and LEF1 and TCF7L1. Furthermore, this assay endpoint can be referred to as a primary readout, because this assay has produced multiple assay endpoints where this one serves a reporter gene function. To generalize the intended target to other relatable targets, this assay endpoint is annotated to the dna binding intended target family, where the subfamily is HMG box protein.
Human liver HepG2 cells are transiently transfected with multiple reporter transcription units (MRTUs) in 6-well plates using FuGene 6 reagent (Roche; 3 ml FuGene/1 mg DNA). The MRTU constructs are regulated by a cis-regulating element (promoter). […] A major difference between the CIS and TRANS system is that in CIS activities of endogenous TFs are measured, whereas the TRANS assay evaluates changes in activities of exogenous, chimeric NR-Gal4 proteins. […] At the end of 24 hour incubation, total RNA was isolated using TriZol reagent (Invitrogen). The isolated RNA is then reverse-transcribed using oligo(dT) primer and Mo-MLV reverse transcriptase (Invitrogen) with DNAse I (Ambion) treatment for 30 min. The one-tenth of the produced cDNA was amplified by PCR using Taq DNA polymerase (Invitrogen) and two reporter sequence-specific primers. The PCR products were fluorescently labeled by primer extension with 6-arboxyfluorescein (6-FAM) 5'-labeled reporter sequence-specific primer (2 min at 95 C, 20 s at 68 C and 10 min at 72 C) and these products were digested with 5U of HpaI (New England Biolabs) for 2h at 37 C. The fragments were purified using Qiaquick PCR columns (Qiagen), analyzed on an ABI 3130xL genetic analyzer (Applied Biosystems) with peak positions identified by using a set of X-rhodamine (ROX)-labeled MapMarker1000 molecular weight standards (BioVentures). The raw capillary electrophoresis data was processed using Attagraph software (Attagene).

SMILES	AC50	outcome
C[C@]12CC[C@@H]3c4ccc(O)cc4CC[C@H]3[C@@H]1CC[C@H]2O	27.3 µM (active)	inactive
O=C(O)Cn1c(=O)n(Cc2ccc(Br)cc2F)c(=O)c2ccc(Cl)cc21		inactive
O=C=NCCCCCCN=C=O		inactive
CCOC(=O)O[C@H](C)OC(=O)c1ccc2c(c1)cc(C(=O)NC1CCN(C(C)C)CC1)n2Cc1cc(-c2ccc(Cl)s2)on1		inactive
O=C1CCC(C2CCCCC2)CC1		inactive
CN(C)C(=O)C1(N2CCCCC2)CCN(CC[C@@]2(c3ccc(Cl)c(Cl)c3)CN(C(=O)c3ccccc3)CCO2)CC1	0.98 µM (active)	
O=C1O[C@H]([C@@H](O)CO)C(O)=C1O		inactive
O=C(OCCCCCCOC(=O)c1ccccc1)c1ccccc1		inactive
CC(C)(c1cc(Br)c(O)c(Br)c1)c1cc(Br)c(O)c(Br)c1	42.6 µM (active) and 22.7 µM (active)	
COc1cccc([C@H](O)C2CCN(CCc3ccc(F)cc3)CC2)c1OC	100 µM (active)	
CC(C)(O)c1ccc(CNC(=O)c2cccnc2Oc2ccc3nonc3c2)cc1		inactive
Oc1ccccc1		inactive
CCCCCCCC[Si](OCC)(OCC)OCC	68.9 µM (active) and 100 µM (active)	inactive
NCc1cccc(C2CCN(C(=O)c3ccc(C#Cc4ccccc4F)o3)CC2)c1	17 µM (active)	
Oc1ccc2ccccc2c1	77.3 µM (active) and 100 µM (active)	
CCCCCCCCN(C)CCCCCCCC		inactive
O=c1[nH]sc2ccccc12	44.4 µM (active)	
Cc1c2ccccc2c(C)c2c1ccc1ccccc12	53.4 µM (active)	

SMILES	AC50	outcome
OCCO		inactive
Cc1cccc2ccccc12		inactive
CC(C)(C)c1csc(-c2cc3cc(OCc4ccccc4CC(=O)O)ccc3o2)n1		inactive
CCCCCCCCOc1ccc(C(=O)c2ccccc2)c(O)c1		inactive
CN1C(=O)N(c2ccccc2Br)Cc2cnc(Nc3ccc4c(c3)OCC(CO)O4)nc21 (stereo not given)	0.116 µM (active)	
CC/C(=C(/CC)c1ccc(O)cc1)c1ccc(O)cc1	11.1 µM (active) and 16.2 µM (active) and 5.89 µM (active)	inactive
Cc1ccc2oc(CN(Cc3ccccc3)C(=O)Nc3c(F)cc(F)cc3F)c(-c3ccc(Cl)cc3)c2c1		inactive
CCCCCCCCCCCO		inactive
CN(C)c1ccc(C(=C2C=CC(=[N+](C)C)C=C2)c2ccc(N(C)C)cc2)cc1	2.96 µM (active)	
CCCCCCCCOC(=O)c1cc(O)c(O)c(O)c1		inactive
NC(=O)c1nc(-c2cccc(-c3cc(F)ccc3OCC(F)(F)C(F)(F)F)c2)n[nH]1	33 µM (active)	
O=C(O)c1ccccc1-n1cc(C(=O)O)c(=O)c2cc(Nc3c(F)cc(F)cc3Cl)c(Cl)cc21		inactive
Clc1cc(Cl)c2c(c1)N=C1CCCCCN1C2	83.4 µM (active)	
Cc1cc2c(cc1C(F)(F)F)N(C(=O)Nc1ccc(Oc3cccnc3C)nc1)CC2		inactive
CCCCOC(=O)c1ccc(O)cc1	100 µM (active)	inactive
Cc1ncc(CO)c(CO)c1O		inactive
O=C(O)Cc1cc(I)c(Oc2ccc(O)c(I)c2)c(I)c1	51.2 µM (active)	inactive
